Where a name gives a salt, the structure may show the parent alone. ± gives the uncertainty stated by the source.

A word on the cell viability: it is a read-out of living cells in per cent, often relative to untreated cells.

This assay has as its system NCC-PMP1-C1. In words: cell viability relative to DMSO control; higher = less growth inhibition. To be noted: 10 µM; 72 h. On the procedure: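 NCC-PMP1-C1 pseudomyxoma peritonei cells were seeded in 384-well plates coated with Matrigel and MEF (1e4 cells). Viability was read after 72 h by CCK-8 and expressed as % of the DMSO control, mean ± SD of duplicates.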
Turning to `Cc1c(N)nc(C(CC(N)=O)NCC(N)C(N)=O)nc1C(=O)NC(C(=O)NC(C)C(O)C(C)C(=O)NC(C(=O)NCCc1nc(-c2nc(C(=O)NCCC[S+](C)C)cs2)cs1)C(C)O)C(O[C@@H]1O[C@@H](CO)[C@@H](O)[C@H](O)[C@@H]1O[C@H]1O[C@H](CO)[C@@H](O)[C@H](OC(N)=O)[C@@H]1O)c1cnc[nH]1` (some centres undefined) [Bleomycin Sulfate], the cell viability was 80.5 ± 1.4%.

On to `C=CCN1CC[C@]23c4c5ccc(O)c4O[C@H]2C(=O)CC[C@@]3(O)[C@H]1C5` [Naloxone HCl], for which the cell viability came out at 1.93 ± 1.3%.

Turning to `CC[C@@]1(O)C(=O)OCc2c1cc1n(c2=O)Cc2cc3ccccc3nc2-1` [Camptothecin], the cell viability worked out at 82.2 ± 14%.

Take `O=C(O)CCCc1ccc(N(CCCl)CCCl)cc1` [Chloroambucil]: the cell viability is 87 ± 20%.

Consider `CC(=O)OC12COC1CC(O)C1(C)C(=O)C(O)C3=C(C)C(O)CC(O)(C(OC(=O)c4ccccc4)C21)C3(C)C` (centres undefined) [10-Deacetylbaccatin-III], for which the cell viability was found to be 94.7 ± 12%.

With `N.N.[Cl][Pt][Cl]` [Cisplatin], the cell viability came to 102 ± 3.3%.

Consider `C/C=C(\C)C(=O)N[C@@H](c1ccccc1)[C@@H](O)C(=O)O[C@H]1C[C@@]2(O)[C@@H](OC(=O)c3ccccc3)[C@@H]3[C@]4(OC(C)=O)CO[C@@H]4C[C@H](O)[C@@]3(C)C(=O)[C@H](OC(C)=O)C(=C1C)C2(C)C` [Cephalomannine], for which the cell viability was determined as 74.9 ± 6.8%.

With `Cn1c(CCCC(=O)O)nc2cc(N(CCCl)CCCl)ccc21` [Bendamustine HCl], the cell viability is 127 ± 6%.

Regarding `COCC1(CO)C(=O)C2CCN1CC2` (centres undefined), the cell viability worked out at 115 ± 8.3%.

Regarding `NCCCNCCSP(=O)(O)O` [Amifostine], the cell viability is 95.3 ± 16%.

For `C=C1C[C@@H]2[C@H](CC[C@]3(C)C(=O)CC[C@@H]23)[C@@]2(C)C=CC(=O)C=C12` [Exemestane], the cell viability was found to be 138 ± 5.7%.

As to `O=P1(NCCCl)OCCCN1CCCl` (centres undefined) [Ifosfamide], the cell viability was 106.5 ± 0.13%.

On to `O=P1(N(CCCl)CCCl)NCCCO1` (centres undefined) [Cyclophosphamide Monohydrate], for which the cell viability was 107 ± 9.1%.

As for `O=C1C2CCN(CC2)C1(CO)CO`, the cell viability is 78.8 ± 3.1%.
